# Screen size: about 330,000 compounds; about 1,400 (0.42%) were called active.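 How the source made its calls: active means inhibition above its plate's threshold, mean inhibition of all tested compounds on the plate plus 3 SD (cut at about 37% in these data); inactive means the rest.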 The sample as a whole holds a higher share of actives than the screen did.
# Molecular target: Orexin/Hypocretin receptor type 1 (Homo sapiens) (UniProt O43613)
# Test: blockers of orexin-A calcium signaling via HCRTR1 – fluorescence, CHO/OX1R cells, Fluo-8 calcium, primary screen (AID 434989);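 further: 0% = orexin A challenge wells and 100% = SB-334867-A antagonist wells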
# Details: Fluo-8 calcium fluorescence, at 5 µM, active compounds read high
# Orexin/Hypocretin receptor type 1 (Homo sapiens), sequence (O43613 whole entry, looked up): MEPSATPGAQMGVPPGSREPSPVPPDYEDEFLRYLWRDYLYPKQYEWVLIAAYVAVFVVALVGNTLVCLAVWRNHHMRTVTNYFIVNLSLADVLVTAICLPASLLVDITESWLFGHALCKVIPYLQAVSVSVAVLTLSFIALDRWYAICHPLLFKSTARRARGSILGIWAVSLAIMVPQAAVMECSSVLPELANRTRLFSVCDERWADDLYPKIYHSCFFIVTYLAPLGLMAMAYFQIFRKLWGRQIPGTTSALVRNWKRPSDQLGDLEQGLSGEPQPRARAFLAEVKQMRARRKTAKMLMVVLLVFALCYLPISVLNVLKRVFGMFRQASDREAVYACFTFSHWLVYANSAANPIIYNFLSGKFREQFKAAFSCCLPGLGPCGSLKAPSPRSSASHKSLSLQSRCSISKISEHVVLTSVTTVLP
row,Structure (SMILES),inhibition
1,Cc1ccc(CN2CCCC(C(=O)c3ccc4c(c3)OCO4)C2)cc1C (stereo not given),-21.1% (inactive)
2,CC1=C(C(=O)Nc2ccccc2)SCCO1,-6.61% (inactive)
3,O=C(N/N=C/c1c(O)n(C2CC2)c(=S)[nH]c1=O)c1ccccc1,-22.4% (inactive)
4,CC(C(=O)Nc1ccc(Cl)cc1Cl)N1CC=C(c2ccccc2)CC1 (stereo not given),50% (active)
5,Nc1ccc([N+](=O)[O-])cc1,-2.36% (inactive)
6,Cc1ccc(C(C)C)c(OCC(=O)N2CCN(CC(=O)N3CCOCC3)CC2)c1,4.64% (inactive)
7,O=C1C2(Cl)C3(Cl)C4(Cl)C(Cl)(Cl)C5(Cl)C3(Cl)C1(Cl)C5(Cl)C24Cl (stereo not given),72.3% (active)
8,Cc1ccc(Cn2nnnc2CN2CCC(n3nnc4ccccc43)CC2)cc1,-21.8% (inactive)
9,CN1CCN(C(=S)SCC(=O)Nc2ccc(Cl)cc2C(=O)c2ccccc2)CC1,-28.1% (inactive)
10,COc1cc2nc(N3CCN(C(=O)[C@@H]4CCCO4)CC3)nc(N)c2cc1OC,2.61% (inactive)

# Reference: PubChem BioAssay AID434989 (The Scripps Research Institute Molecular Screening Center, 2010)
